Among the test systems are DU-145 prostate; K-562 leukemia; MALME-3M melanoma; MDA-MB-231 breast; RXF 393 renal; SF-268 CNS; SF-295 CNS; SF-539 CNS; UACC-257 melanoma; M14 melanoma.
Experiment in all cases: NCI-60 one-dose screen, 48 h (100 = growth as untreated, 0 = no growth, -100 = all killed)
Conditions in all cases: 10 µM unless noted

This is part of a sample that, as a whole, favours compounds with a hit. Of some 83,000 tested, about 20% had one in any assay.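 48-hour exposure, single concentration, 96-well plates; percent growth endpoint where 0 means no net growth. Active: below 10.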 The source made the active and inactive calls.

From PubChem BioAssay (NCI) come the findings set out here.

With `CC(=O)[C@@H]1CC[C@]2(C(=O)O)CC[C@]3(C)[C@H](CC[C@@H]4[C@@]5(C)Cc6c([nH]c7ccccc67)C(C)(C)[C@@H]5CC[C@]43C)[C@@H]12`, the growth is 59.4% (inactive) in the test on DU-145 prostate; 37.8% (inactive) in the test on K-562 leukemia; 96.1% (inactive) with MALME-3M melanoma; 83% (inactive) in the test with MDA-MB-231 breast; 73.2% (inactive) in the test on RXF 393 renal; 63.4% (inactive) in the test on SF-268 CNS. In addition, the growth in the test on SF-295 CNS is 36% (inactive); in the test on SF-539 CNS it was 74.3% (inactive); in the test on UACC-257 melanoma, 84.2% (inactive); in the test with M14 melanoma, 78.7% (inactive).

Take `O=C(CN1N=C(c2ccc(F)cc2)CCC1=O)Nc1nccs1`: the growth was 118% (inactive) in the test with DU-145 prostate; 92.6% (inactive) in the test with K-562 leukemia; 105% (inactive) in the test on MALME-3M melanoma; 109% (inactive) in the test on MDA-MB-231 breast; 110% (inactive) in the test on RXF 393 renal; 99.9% (inactive) in the test on SF-268 CNS. Besides, the growth in the test with SF-295 CNS is 97.3% (inactive); in the test on SF-539 CNS, 98.1% (inactive); with UACC-257 melanoma it was 92.8% (inactive); in the test on M14 melanoma it was 102% (inactive).

Consider `Oc1ccccc1-c1nc2c3ccccc3c3ccccc3c2o1`, for which the growth in the test with DU-145 prostate was 104% (inactive); in the test on K-562 leukemia, 88.1% (inactive); in the test on MALME-3M melanoma, 91.9% (inactive); in the test with MDA-MB-231 breast, 81.7% (inactive); in the test with RXF 393 renal, 109% (inactive); in the test with SF-268 CNS, 89.8% (inactive). The growth is 115% (inactive) with SF-295 CNS, 105% (inactive) in the test with SF-539 CNS, 101% (inactive) with UACC-257 melanoma and 103% (inactive) with M14 melanoma.

As to `COc1ccc2[nH]c(=O)c(/C=C/C(=O)/C=C/c3ccc(O)c(OC)c3)cc2c1`, the growth with DU-145 prostate is 8.26% (active); in the test on K-562 leukemia, 4.67% (active); in the test on MALME-3M melanoma it was 52.8% (inactive); with MDA-MB-231 breast it was 18.3% (inactive); in the test on RXF 393 renal, -76.7% (active); in the test with SF-268 CNS it was 9.98% (active). Further, the growth in the test on SF-295 CNS is 17.5% (inactive); in the test on SF-539 CNS it was 8.47% (active); in the test with UACC-257 melanoma it was 40.3% (inactive); in the test with M14 melanoma, -32.4% (active).

Take `C=C(C)[C@@H]1CCC=C2CC[C@]3(C)[C@H](CC[C@@H]4[C@@]5(C)CCCNC(C)(C)[C@@H]5CC[C@]43C)[C@H]21`: the growth was 18.6% (inactive) in the test on DU-145 prostate; -0.754% (active) in the test on K-562 leukemia; 38% (inactive) in the test with MALME-3M melanoma; -6.11% (active) in the test on MDA-MB-231 breast; 47.6% (inactive) with RXF 393 renal; 93.1% (inactive) with SF-268 CNS. In addition, the growth in the test on SF-295 CNS was 72.5% (inactive); in the test with SF-539 CNS, 84.8% (inactive); with UACC-257 melanoma it was 83% (inactive); in the test on M14 melanoma, 34.6% (inactive).

`O=C(Nc1ccc2ncnc(Nc3ccc(F)c(Cl)c3)c2c1)c1ccccc1`: the growth in the test on DU-145 prostate was 36.1% (inactive); in the test with K-562 leukemia it was 69.4% (inactive); in the test on MALME-3M melanoma, 90.4% (inactive); in the test with MDA-MB-231 breast, 79.8% (inactive); with RXF 393 renal it was 73.1% (inactive); with SF-268 CNS, 67.1% (inactive). The growth with SF-295 CNS was 82% (inactive); with SF-539 CNS it was 78.6% (inactive); in the test on UACC-257 melanoma, 96.8% (inactive); in the test on M14 melanoma, 90.1% (inactive).

`CCCCc1n(Cc2ccc3ccccc3c2)c2ccccc2[n+]1Cc1ccc2ccccc2c1`: the growth was -93.1% (active) with DU-145 prostate; -73.2% (active) with K-562 leukemia; -86.2% (active) in the test with MALME-3M melanoma; -88.2% (active) in the test on MDA-MB-231 breast; -92.6% (active) in the test with RXF 393 renal; -80.5% (active) with SF-268 CNS. The growth in the test on SF-295 CNS was -87.8% (active); with SF-539 CNS, -94.3% (active); in the test with UACC-257 melanoma, -58.1% (active); with M14 melanoma, -81.4% (active).

Regarding `CC(C)Cc1cc(CNC(=O)C2[C@H]3CN(C(=O)c4ccccc4)C[C@@H]23)nn1-c1ccccc1` (stereo not given in full), the growth in the test with DU-145 prostate is 100% (inactive); in the test on K-562 leukemia, 80.9% (inactive); in the test on MALME-3M melanoma, 86.6% (inactive); in the test with MDA-MB-231 breast, 103% (inactive); in the test with RXF 393 renal, 99.8% (inactive); with SF-268 CNS, 94.4% (inactive). Also, the growth in the test on SF-295 CNS was 101% (inactive); in the test with SF-539 CNS it was 96.8% (inactive); in the test on UACC-257 melanoma, 73.4% (inactive); with M14 melanoma, 95.5% (inactive).

Consider `Cc1c(Cl)cccc1NC(=O)c1sc2nc3c(cc2c1N)CCCCC3`, for which the growth in the test on DU-145 prostate was 15.6% (inactive); in the test with K-562 leukemia it was 8.36% (active); in the test on MALME-3M melanoma, 68.9% (inactive); in the test on MDA-MB-231 breast, 48.4% (inactive); in the test with RXF 393 renal, 22.8% (inactive); in the test with SF-268 CNS it was 54.2% (inactive). Also, the growth is 32% (inactive) in the test on SF-295 CNS, 13.9% (inactive) in the test with SF-539 CNS, 67% (inactive) with UACC-257 melanoma and 2.84% (active) with M14 melanoma.

For `COC(=O)c1nc(-c2ccccc2)oc1S(=O)(=O)n1nc(-c2ccccc2)cc1N`, the growth was 96.2% (inactive) in the test on DU-145 prostate; 4.99% (active) in the test on K-562 leukemia; 2.22% (active) in the test with MALME-3M melanoma; 103% (inactive) in the test on MDA-MB-231 breast; 103% (inactive) in the test with RXF 393 renal; 87.5% (inactive) in the test on SF-268 CNS. Also, the growth was 97.5% (inactive) in the test on SF-295 CNS, 80.7% (inactive) in the test on SF-539 CNS, 52% (inactive) with UACC-257 melanoma and 76% (inactive) in the test on M14 melanoma.

Turning to `CS(=O)(=O)O[C@@H]1C(=O)N(c2cc3c4ccccc4ccc3c3ccccc23)[C@H]1c1ccc(F)cn1`, the growth with DU-145 prostate is 11.5% (inactive); in the test with K-562 leukemia it was 10.3% (inactive); in the test with MALME-3M melanoma it was 74.2% (inactive); with MDA-MB-231 breast, 50.1% (inactive); in the test with RXF 393 renal, 18.6% (inactive); with SF-268 CNS, 43.4% (inactive). Besides, the growth in the test with SF-295 CNS is 9.48% (active); with SF-539 CNS, 15.7% (inactive); with UACC-257 melanoma, 41.7% (inactive); in the test on M14 melanoma it was 30.2% (inactive).

`COc1ccc(-n2cc(COc3ccc4c5ccnc(C)c5n(CC(C)C)c4c3)nn2)cc1`: the growth in the test with DU-145 prostate is 88.3% (inactive); with K-562 leukemia, 27.3% (inactive); in the test with MALME-3M melanoma, 71.2% (inactive); with MDA-MB-231 breast it was 73.1% (inactive); in the test with RXF 393 renal, 57.5% (inactive); in the test on SF-268 CNS it was 79% (inactive). Further, the growth in the test on SF-295 CNS is 60.6% (inactive); in the test with SF-539 CNS, 82.6% (inactive); in the test with UACC-257 melanoma, 52.7% (inactive); with M14 melanoma it was 71.5% (inactive).

On to `COc1ccc(Nc2nc(SCC(C)C)nc(-c3ccc(F)cc3)c2C#N)cc1`, for which the growth in the test on DU-145 prostate was 79.4% (inactive); in the test on K-562 leukemia, 19.3% (inactive); in the test with MALME-3M melanoma it was 61.9% (inactive); in the test with MDA-MB-231 breast it was 89.3% (inactive); in the test on RXF 393 renal, 74% (inactive); in the test on SF-268 CNS, 74.9% (inactive). Moreover, the growth was 40.6% (inactive) with SF-295 CNS, 66.1% (inactive) in the test on SF-539 CNS, 73% (inactive) with UACC-257 melanoma and 49.3% (inactive) in the test with M14 melanoma.
